Assay outcomes as filed in PubChem BioAssay.
PPC-1+TRAIL kill = kills PPC-1 cancer cells in the presence of TRAIL; PPC-1 cells + TRAIL, ATPLite viability luminescence; cell killing (% activity), % at 4 µM or 5 µM; hit rate 0.41% among 220,000;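 active = cell killing above 50% in the first pass at 4 µM, then a duplicate retest at 5 µM averaging 50% or more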;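 also: plate controls were cells with TRAIL plus DMSO for no effect and medium-only wells lacking cells for full effect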
TWEAK Fn14 block = TWEAK-Fn14 signaling inhibition. TWEAK-stimulated Fn14 reporter cells, luciferase luminescence, 8 h. inhibition, % at 10 µM. hit rate 2% among 360,000. AID 1159606; in the data active = inhibition above about 50%
Platelet DG rel = platelet dense granule release activity | hit rate 0.22% among 300,000 | human platelet-rich plasma, SFLLRN dense granule ATP release, luminescence | AID 1663 | inhibition, %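 (compounds screened at 7.5 µM in platelet-rich plasma)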;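 active = mean replicate score, as percent of positive control, at or above 50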
TROY signal inh = blocks TROY-dependent signaling in reporter cells | hit rate 0.98% among 360,000 | AID 1347056 | inhibition, % at 10 µM | Q293 LMP1-TROYcd NF-kB luciferase reporter, 4 h;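 active = compounds whose plate-normalised and pattern-corrected inhibition of the luciferase reporter signal at the single screening dose is 50% or more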
C8 TRAIL sens = caspase-8 TRAIL sensitization; hit rate 1% among 360,000; NB7+C8 cells + TRAIL, ATPlite viability luminescence; AID 624354; inhibition (viability loss, TRAIL sensitization), % at 10 µM;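 active = compounds causing at least 50% loss of cell viability in the single-dose screen, relative to plate controls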
HSP90 refold inh = HSP90 refolding inhibition in rabbit reticulocyte lysate. luciferase refolding luminescence, 3 h. inhibition, % at 5.6 µM. AID 1789. hit rate 0.91% among 290,000;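 active = inhibition above the screen-wide mean plus 3 SD, computed separately per campaign, cut at about 16% in these data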;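 also: 0% = DMSO wells and 100% = 60 µM geldanamycin wells; inhibitors lower the luminescence because luciferase stays unfolded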
An asterisk follows results filed as active; x = not tested or not shown. This is a sample that favours compounds with a hit; in the whole collection about 3.5% have one here.

SMILES	PPC-1+TRAIL kill	TWEAK Fn14 block	Platelet DG rel	TROY signal inh	C8 TRAIL sens	HSP90 refold inh
CCCCc1c(-c2ccccc2OC)ncn1CCc1ccccc1OC	x	17	x	55*	38	x
CN(C)CC(O)c1ccc(C=Cc2ccc(Cl)cc2)cc1 (centres undefined)	x	-100	x	-27	89*	x
CC(C)CNC(=O)NC(=O)COC(=O)c1ccccc1Sc1ccc(C(F)(F)F)cc1[N+](=O)[O-]	-9	57*	-12	31	12	3
CCC1CCCCN1S(=O)(=O)c1ccc(NC(=O)c2nc(S(C)(=O)=O)ncc2Cl)cc1 (centres undefined)	x	77*	19	83*	92*	9
CN(CCc1ccccc1)C(=O)c1ccc(NC(=O)Cc2ccc(NC(=O)C3CCCN(C(=O)C4CCC4)C3)cc2)cc1 (centres undefined)	x	32	x	1	6	x
Cc1cnc(NC(=O)C2CC=CCC2)s1 (centres undefined)	x	38	5	10	0	-2
Cc1cc(C)cc(-n2ncc3c2CCCC3NC(=O)c2cc(C)n(C)n2)c1 (centres undefined)	x	-13	-7	-2	17	0
Fc1cccc(-c2cc3nc4c(c(NCc5ccco5)n3n2)CCCC4)c1	28	44	15	-17	50	-2
O=C(Nc1ccc(OCC(F)(F)C(F)F)c(C(F)(F)F)c1)c1ccccc1O	1	46	-2	44	58*	-4
O=C(c1ccc(NS(=O)(=O)c2ccc(F)cc2)cc1)N1CCOCC1	x	-8	29	16	-12	x
N#CCC(=O)Nc1ccc(C(F)(F)F)cc1N1CCOCC1	10	17	-5	-4	-3	0
CN1CCc2c(sc3nc(SCC(N)=O)n(-c4ccc(Cl)cc4)c(=O)c23)C1	x	-3	-2	-8	3	-2
O=C(N/N=C/c1cccc([N+](=O)[O-])c1)c1cc(-c2ccc3c4c(cccc24)CC3)n[nH]1	12	-13	7	-14	-16	1
O=C(Nc1ccc([N+](=O)[O-])cc1)Nc1ccc(N2CCOCC2)c2nonc12	12	6	4	69*	21	-4
COc1ccc(CCNC(=O)C(=O)NCC2CCCN2S(=O)(=O)c2ccccc2)cc1 (centres undefined)	x	-18	12	51*	23	x
O=c1[nH]c2cc3c(cc2cc1CN(CCc1ccccc1)C(=S)NCCCN1CCOCC1)OCCO3	x	-6	x	12	-2	x
COC(=O)c1c(NC(=O)c2ccc([N+](=O)[O-])o2)sc2c1CCN(C(C)C)C2	x	-32	4	-2	53*	5
COc1ccc(C(O)(C(C)C)C(CN2CCOCC2)c2ccc(Cl)cc2)cc1 (centres undefined)	x	0	-2	14	16	-7
CCN(CC)S(=O)(=O)c1ccc(C(=O)Nc2ccc(Cc3ccncc3)cc2)cc1	8	58*	0	38	32	-3
COc1cccc(Cn2c(NCc3ccccn3)nc3c2c(=O)n(C)c(=O)n3C)c1	x	x	x	x	x	-1
Cc1cc(CNC[C@H]2O[C@@H](n3cnc(C(N)=O)n3)[C@H](O)[C@@H]2O)c(C)n1-c1cccnc1	x	7	x	0	10	x
COC(=O)c1sc(NC(=O)c2ccoc2C)nc1C	15	-14	57*	-30	-1	1
Cc1cc(C(=O)CSc2nc3ccccc3[nH]2)c(C)n1Cc1ccco1	21	92*	2	81*	44	10
Nc1nc(=S)c2[nH]c(=S)[nH]c2[nH]1	x	12	x	7	0	x
COc1ccc(-c2coc3cc(OC)ccc3c2=O)cc1	x	-4	x	-45	32	x
SMILES	PPC-1+TRAIL kill	TWEAK Fn14 block	Platelet DG rel	TROY signal inh	C8 TRAIL sens	HSP90 refold inh
Cc1ccc([C@@H]2CC(=O)[C@@H]3CN(S(=O)(=O)c4ccc(C)cc4)[C@H](c4ccccc4)C[C@@H]3N2S(=O)(=O)c2ccc(C)cc2)cc1	x	-22	x	-13	14	x
O=S(=O)(NN=Cc1ccc(O)cc1O)c1cc(Cl)c(Cl)cc1Cl	x	-17	x	-50	-21	x
O=[N+]([O-])c1ccccc1OCCOCCOc1cccc2cccnc12	-1	75*	-2	87*	-12	-7
CCOC(=O)/C=C/C(=O)Nc1ccccc1-c1ccccc1NC(=O)/C=C/C(=O)OCC	15	58*	1	-52	-4	0
O=C(NCc1ccc2c(c1)OCO2)C1CCC(CNS(=O)(=O)c2cccc3nsnc23)CC1 (centres undefined)	21	0	26	0	6	-3
CC(=O)c1ccc(NC(=S)Nc2ccc(Br)c(Cl)c2)cc1	15	-25	-2	-25	-7	-1
CC(NC(=O)COC(=O)c1ccc(OCC2CCCO2)cc1)c1ccccc1Cl (centres undefined)	x	6	x	20	-13	x
COC(=O)c1ccc2c(=O)n(CCN3CCOCC3)c(SCC(=O)Nc3ccccc3Cl)nc2c1	x	-18	0	-10	2	-2
N#CCSc1nc2sc3c(c2c(=O)n1C1CCCCC1)CCCC3	-10	58*	13	39	13	0
O=C(OCC(=O)N1CCN(C(=O)c2ccco2)CC1)c1cc(-c2ccc(F)cc2)nc2ccccc12	22	52*	-5	2	13	2
CCC(C)[C@H](NC(=O)N1CCCCC1)C(=O)OC (some centres undefined)	8	12	24	-6	16	-3
C#CCSc1nnc(-c2ccc(OC)cc2)o1	19	-9	6	-42	92*	3
Cc1nc(S/C(C(=O)O)=C2/C(=O)Nc3ccccc32)n[nH]1	12	10	61*	15	28	0
O=C(Cn1ncc(Cl)c(Cl)c1=O)N1CCOCC1	18	81*	-4	-2	-3	-1
CCOc1cc(/C=N/N=C(/N)c2nonc2N)cc(Br)c1OCc1ccc(Cl)cc1	9	-15	1	1	57*	1
COc1ccc(C(=O)c2sc3nc(-c4ccccc4)ccc3c2N)cc1	6	2	5	-29	2	-6
NC(=O)C1(C(N)=O)OC1c1ccc(Cl)c(Cl)c1 (centres undefined)	19	8	4	6	4	1
COc1ccccc1N=C1NC(=O)/C(=C/c2ccc(N(C)C)cc2)S1	x	-43	-13	-55	49*	-1
CC1CC(C)CN(c2ncnc3c2cnn3-c2ccc(Cl)cc2)C1 (centres undefined)	x	77*	12	78*	24	2
Cc1ccc(-n2nnnc2SCC(=O)c2c(N)n(C3CC3)c(=O)[nH]c2=O)cc1C	x	1	x	-4	8	x
